About 500 (1.3%) of roughly 39,000 compounds were called active. The sample as a whole holds a higher share of actives than the screen did.

This assay deals with S. aureus RN4220. The experiment in a line: growth inhibition call (relative growth <= 0.2). The note with it: 50 µM.
As for `c1n[nH]nc1SSc1cn[nH]n1`, the growth inhibition call is “active”.

As for `C[C@H](CO)N1C[C@H](C)[C@@H](CN(C)Cc2ccc(C(=O)Nc3ccccc3N)cc2)Oc2c(NS(=O)(=O)c3cn(C)cn3)cccc2C1=O`, the growth inhibition call was “inactive”.

With `Cl.O=C(O)c1cn(-c2ccc(F)cc2)c2cc(N3CCNCC3)c(F)cc2c1=O`, the growth inhibition call is “active”.

As for `O=C(Nc1cc(Cl)ccc1Cl)c1cc(Br)ccc1NS(=O)(=O)c1ccc(Cl)c([N+](=O)[O-])c1`, the growth inhibition call is “active”.

In the case of `NC(Cc1c[nH]c2ccccc12)C(=O)O` (stereo unspecified), the growth inhibition call is “inactive”.

For `CC[C@H]1OC(=O)[C@H](C)[C@@H](O[C@H]2C[C@@](C)(OC)[C@@H](O)[C@H](C)O2)[C@H](C)[C@@H](O[C@@H]2O[C@H](C)C[C@H](N(C)C)[C@H]2O)[C@](C)(OC)C[C@@H](C)C(=O)[C@H](C)[C@@H](O)[C@]1(C)O`, the growth inhibition call was “active”.

As for `COc1ccc(-c2ccc3c(c2)O[C@H](CN(C)CC2CCOCC2)[C@@H](C)CN([C@H](C)CO)S3(=O)=O)cc1`, the growth inhibition call was “inactive”.

Take `CN(C)CC(=O)N[C@H]1CC[C@H](CCNC(=O)C2CCC2)O[C@@H]1CO`: the growth inhibition call is “inactive”.

`CO[C@@H](CN(C)C(=O)C1CCOCC1)[C@@H](C)CN(C(=O)Nc1ccc(C(F)(F)F)cc1)[C@H](C)CO`: the growth inhibition call was “active”.

Take `C[C@@H]1O[C@@H](O[C@@H]2[C@@H](O)[C@H](OCCc3ccc(O)c(O)c3)O[C@H](CO)[C@H]2OC(=O)/C=C/c2ccc(O)c(O)c2)[C@H](O)[C@H](O)[C@H]1O`: the growth inhibition call was “inactive”.

Consider `CO[C@@H]1CN(C)C(=O)c2cc(NS(C)(=O)=O)ccc2OC[C@@H](C)N(C(=O)C2CCCCC2)C[C@H]1C`, for which the growth inhibition call is “inactive”.

Take `O=C(C[C@@H]1CC[C@H]2[C@@H](COC[C@@H](O)CN2C(=O)Nc2cccc(Cl)c2)O1)NCc1ccccc1F`: the growth inhibition call was “inactive”.

Regarding `C[C@H]1CN([C@@H](C)CO)C(=O)c2cc(Br)cnc2O[C@H]1CN(C)S(=O)(=O)c1ccccc1F`, the growth inhibition call is “inactive”.

As to `C[N+](C)(C)CCCCCCNC(=O)[C@H]1C[C@H]2C(=O)N[C@@H](CCCC[N+](C)(C)C)C(=O)N2[C@H]1c1ccc(O)cc1`, the growth inhibition call is “inactive”.

As for `C[C@@H]1CN([C@H](C)CO)S(=O)(=O)c2ccc(-c3cccnc3)cc2O[C@@H]1CN(C)C(=O)c1ccc2c(c1)OCO2`, the growth inhibition call was “inactive”.

`NC[C@H]1O[C@H](O[C@@H]2[C@H](O)[C@@H](O[C@H]3O[C@H](CO)[C@@H](O)[C@H](N)[C@H]3O)[C@H](N)C[C@@H]2N)[C@H](O)[C@@H](O)[C@@H]1O`: the growth inhibition call is “inactive”.

Take `COc1ccc(NC(=O)Nc2ccc3c(c2)C(=O)N([C@H](C)CO)C[C@H](C)[C@H](CN(C)C(=O)NC(C)C)OCCCC[C@H](C)O3)cc1`: the growth inhibition call was “inactive”.

As to `C[C@H](CO)N1C[C@H](C)[C@@H](CN(C)C(=O)C2CCOCC2)Oc2ncc(C#Cc3ccccc3F)cc2C1=O`, the growth inhibition call was “inactive”.

With `N#CC(c1ccc(Cl)cc1)c1c(Cl)cc(-n2ncc(=O)[nH]c2=O)cc1Cl` (stereo unspecified), the growth inhibition call was “active”.

As for `CN(C)CCC=C1c2ccccc2COc2ccccc21.Cl`, the growth inhibition call is “inactive”.

For the molecule `C[C@@H]1CN([C@H](C)CO)C(=O)c2cc(NS(=O)(=O)c3ccccc3)ccc2O[C@H]1CN(C)S(=O)(=O)c1ccc(F)cc1`, the growth inhibition call is “inactive”.

For the molecule `CCCCCCc1nc(-c2cc(C)c(OC)c(C)c2)cc2c1[Si](C(C)C)(C(C)C)O[C@H]2c1ccccc1`, the growth inhibition call was “inactive”.

On to `COc1ccc(NC(=O)N(C)C[C@@H]2Oc3c(NS(C)(=O)=O)cccc3C(=O)N([C@H](C)CO)C[C@H]2C)cc1`, for which the growth inhibition call was “inactive”.

Consider `Cc1ccc(S(=O)(=O)Nc2cccc3c2O[C@H](CN(C)C(=O)Nc2cccc4ccccc24)[C@@H](C)CN([C@@H](C)CO)C3=O)cc1`, for which the growth inhibition call was “inactive”.

In the case of `C[C@@H]1CN([C@H](C)CO)C(=O)c2ccccc2-c2ccccc2CO[C@@H]1CN(C)Cc1ccccc1C(F)(F)F`, the growth inhibition call is “inactive”.

`Cc1noc(C)c1S(=O)(=O)N(C)C[C@H]1Oc2ccc(NC(=O)CCC(F)(F)F)cc2CC(=O)N([C@H](C)CO)C[C@H]1C`: the growth inhibition call was “inactive”.

On to `C[C@H](CO)N1C[C@H](C)[C@H](CN(C)C)OCCCC[C@H](C)Oc2ccc(NS(=O)(=O)c3cn(C)cn3)cc2C1=O`, for which the growth inhibition call is “inactive”.

For the molecule `CC(C)NC(=O)N(C)C[C@@H]1Oc2ccc(NC(=O)Cc3ccccc3)cc2CC(=O)N([C@H](C)CO)C[C@@H]1C`, the growth inhibition call is “inactive”.

With `CC1(C)SC2C(NC(=O)C(C(=O)[O-])c3ccsc3)C(=O)N2C1C(=O)[O-].[Na+].[Na+]` (stereo unspecified), the growth inhibition call was “inactive”.

In the case of `COC(=O)c1c2oc(c1C(=O)OC)C(=O)N(C)Cc1cn(nn1)C[C@@H](C)NC(=O)N[C@H](CO)CC2`, the growth inhibition call is “inactive”.

With `N#C[C@@H]1N[C@@H](CO)[C@@H]1c1ccccc1`, the growth inhibition call was “inactive”.

Turning to `CO[C@@H]1CN(C)C(=O)c2cc(NS(=O)(=O)c3ccccc3C)ccc2OC[C@@H](C)N(S(C)(=O)=O)C[C@H]1C`, the growth inhibition call was “inactive”.

For the molecule `C[C@H](CO)N1C[C@H](C)[C@H](CN(C)S(C)(=O)=O)Oc2ccc(NC(=O)Nc3ccc(F)cc3)cc2C1=O`, the growth inhibition call was “inactive”.

As to `C[C@@H]1CCCCO[C@H](CN(C)Cc2ccc(Cl)c(Cl)c2)[C@H](C)CN([C@@H](C)CO)C(=O)c2cc(NC(=O)Nc3ccc4c(c3)OCO4)ccc2O1`, the growth inhibition call was “inactive”.

With `C[C@@H]1CCCCO[C@@H](CN(C)Cc2ccc(C(=O)Nc3ccccc3N)cc2)[C@@H](C)CN([C@H](C)CO)C(=O)c2cc(NC(=O)C3CCCCC3)ccc2O1`, the growth inhibition call is “inactive”.

As for `C[C@H](CO)N1C[C@H](C)[C@@H](CN(C)C(=O)Nc2ccc(C(F)(F)F)cc2)OCc2cnnn2CCCC1=O`, the growth inhibition call is “inactive”.

`COc1cccc2c1C(=O)c1c(O)c3c(c(O)c1C2=O)C[C@@](O)(C(=O)CO)C[C@@H]3O[C@H]1C[C@H](N)[C@@H](O)[C@H](C)O1`: the growth inhibition call is “active”.

For `COc1ccc(S(=O)(=O)Nc2ccc3c(c2)C(=O)N([C@@H](C)CO)C[C@@H](C)[C@H](CN(C)C(=O)Nc2ccc4c(c2)OCO4)OCCCC[C@@H](C)O3)cc1`, the growth inhibition call is “inactive”.

With `Cc1cc(C(=O)Nc2cccc3c2O[C@H](CN(C)C(=O)Nc2ccc4c(c2)OCO4)[C@H](C)CN([C@H](C)CO)C3=O)n(C)n1`, the growth inhibition call was “inactive”.

With `COc1ccc(CCN2C(=O)[C@@]3(Cc4ccccc42)c2ccccc2C(=O)N(C2CCCCC2)[C@H]3c2ccc(CO)cc2)cc1`, the growth inhibition call was “inactive”.

For the molecule `CO[C@H]1CN(C)C(=O)c2ccc(NC(=O)Nc3cccc(Cl)c3)cc2OC[C@@H](C)N(C(=O)Nc2c(C)noc2C)C[C@@H]1C`, the growth inhibition call was “inactive”.

Turning to `C=CCNC(=O)[C@@H]1[C@H]2C(=O)O[C@H](c3ccccc3)[C@H](c3ccccc3)N2[C@H](c2ccc(O)cc2)[C@@]12C(=O)Nc1ccc(C#CC3=CCCCC3)cc12`, the growth inhibition call is “inactive”.

For the molecule `CO[C@H](CN(C)C(=O)C1CCOCC1)[C@H](C)CN(C(=O)Nc1ccc(C(F)(F)F)cc1)[C@H](C)CO`, the growth inhibition call is “active”.

With `CCC=C(C(=O)NC1C(=O)N2C(C(=O)OCOC(=O)C(C)(C)C)=C(COC(N)=O)CSC12)c1csc(N)n1.Cl` (stereo unspecified), the growth inhibition call is “inactive”.

For the molecule `Cc1noc(C)c1S(=O)(=O)Nc1ccc2c(c1)C(=O)N([C@H](C)CO)C[C@H](C)[C@H](CN(C)S(=O)(=O)c1c(C)noc1C)O2`, the growth inhibition call is “inactive”.

Turning to `C[C@@H]1CN([C@@H](C)CO)C(=O)c2cc(NC(=O)Nc3ccc(C(F)(F)F)cc3)ccc2O[C@@H](C)CCCCO[C@@H]1CN(C)S(=O)(=O)c1cn(C)cn1`, the growth inhibition call was “inactive”.

Regarding `CCCN(C)C[C@@H]1OCCCC[C@H](C)Oc2ccc(NC(=O)Nc3ccc(C(F)(F)F)cc3)cc2C(=O)N([C@H](C)CO)C[C@@H]1C`, the growth inhibition call was “inactive”.

With `Cc1noc(C)c1NC(=O)N(C)C[C@@H]1OCCCC[C@H](C)Oc2ccc(NC(=O)Nc3ccccc3)cc2C(=O)N([C@@H](C)CO)C[C@@H]1C`, the growth inhibition call is “inactive”.

`COc1ccc(CN(C)C[C@@H]2Oc3c(NC(=O)c4ccc(-c5nccs5)cc4)cccc3C(=O)N([C@@H](C)CO)C[C@H]2C)cc1`: the growth inhibition call is “inactive”.

Regarding `Cc1ccc(S(=O)(=O)N(C)C[C@H]2Oc3ccc(NS(=O)(=O)c4c(C)noc4C)cc3CC(=O)N([C@H](C)CO)C[C@H]2C)cc1`, the growth inhibition call is “inactive”.

With `CN1C(=O)c2cc(NC(=O)C3CCOCC3)ccc2OC[C@H]2O[C@@H](CC(=O)NCc3ccccc3F)CC[C@H]21`, the growth inhibition call is “inactive”.

`Cl.Cl.N=C(NCCCCCCNC(=N)NC(=N)Nc1ccc(Cl)cc1)NC(=N)Nc1ccc(Cl)cc1`: the growth inhibition call was “active”.

For the molecule `Cc1ccc(-c2noc([C@H](C)c3ccc(CC(C)C)cc3)n2)cc1`, the growth inhibition call is “inactive”.

In the case of `Cc1cccnc1[C@H](c1ccc(F)cc1)N(C)C(=O)C1CCN(CCn2cnc3c2c(=O)n(C)c(=O)n3C)CC1`, the growth inhibition call is “inactive”.

`CCNC(=O)C[C@H]1C=C[C@H](NC(=O)C2CC2)[C@H](CO)O1`: the growth inhibition call is “inactive”.

Regarding `COCCOC(=O)N1C(=O)[C@@]2(c3cc(C#CCNC(N)=O)ccc31)[C@H](c1ccccc1OCCO)N1[C@H](c3ccccc3)[C@H](c3ccccc3)OC(=O)[C@H]1[C@@H]2C(N)=O`, the growth inhibition call was “inactive”.

Consider `COC(=O)OCOc1c2n(ccc1=O)N([C@@H]1c3ccccc3SCc3c1ccc(F)c3F)[C@@H]1COCCN1C2=O`, for which the growth inhibition call is “inactive”.

Consider `CN(C(=O)CN(CCO)CC(=O)N(C)C(C)(C)Cc1ccccc1)C(C)(C)Cc1ccccc1`, for which the growth inhibition call is “active”.

With `CO[C@@H]1[C@@H](O[C@@H]2O[C@H](C)[C@@H](O[C@H]3C[C@@](C)(O)[C@@H](OC(=O)CC(C)C)[C@H](C)O3)[C@H](N(C)C)[C@H]2O)[C@@H](CC=O)C[C@@H](C)[C@@H](O)/C=C\C=C/C[C@@H](C)OC(=O)C[C@H]1OC(C)=O`, the growth inhibition call was “active”.

Regarding `C[C@@H]1CN([C@@H](C)CO)C(=O)c2cc(NC(=O)C3CCCCC3)ccc2O[C@@H](C)CCCCO[C@H]1CN(C)S(=O)(=O)c1ccc(Cl)cc1`, the growth inhibition call is “inactive”.

Turning to `Cc1ccc(S(=O)(=O)Nc2ccc3c(c2)C(=O)N([C@@H](C)CO)C[C@@H](C)[C@@H](CN(C)C(=O)Nc2ccc(F)cc2)OCCCC[C@H](C)O3)cc1`, the growth inhibition call was “inactive”.

Consider `CC1(C)C(=O)NCCN1C(=O)Cc1ccccc1`, for which the growth inhibition call was “inactive”.

Consider `C[C@H]1CN([C@@H](C)CO)C(=O)c2cccc(NC(=O)CCCCCC(=O)Nc3ccccc3N)c2O[C@H]1CN(C)C(=O)Nc1cccc2ccccc12`, for which the growth inhibition call was “inactive”.

With `COc1cc(OC)cc(-c2ccc([C@H]3CC(=O)C[C@@H](c4ccccc4)C34C(=O)c3ccccc3C4=O)cc2)c1`, the growth inhibition call was “active”.

Consider `CC[C@@H]1OC(=O)[C@@H](C)[C@H](O[C@H]2C[C@@](C)(OC)[C@@H](O)[C@H](C)O2)[C@@H](C)[C@H](O)[C@@](C)(O[C@@H]2O[C@H](C)C[C@H](N(C)C)[C@H]2O)C[C@H](C)C(=O)[C@@H](C)[C@H](O)[C@@]1(C)O`, for which the growth inhibition call was “active”.

As for `C[C@@H]1CN([C@H](C)CO)C(=O)c2cc(C#Cc3ccccc3F)cnc2O[C@H]1CN(C)S(=O)(=O)c1ccccc1`, the growth inhibition call is “inactive”.

These data come from the antibiotic and cytotoxicity screens of Wong et al. (2023).
